Consider 15 compounds from PubChem BioAssay (NCI).

Some test systems named below: T-47D breast; BT-549 breast; MDA-MB-435 melanoma; SW-620 colon; MCF7 breast; HCT-116 colon; HCC-2998 colon; KM12 colon.
What all share (experiment): NCI-60 one-dose screen, 48 h (100 = growth as untreated, 0 = no growth, -100 = all killed)
Common to all, as to details: 10 µM unless noted

Structures are written as SMILES. The panel holds about 83,000 compounds, 20% with a hit somewhere; the sample as a whole holds those more often.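 Interpretation: 100, growth as untreated; towards 0, rising growth inhibition; 0, no net growth; 0 to -100, cell death. Compounds scoring below 10 were considered active.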 Unmarked numbers belong to inactive results. Active and inactive are the calls of the source.

On to `CSc1nc(NCCN2CCOCC2)c(C#N)c(-c2cccc([N+](=O)[O-])c2)n1`, for which the growth is 96.8% with T-47D breast; 94.2% in the experiment on BT-549 breast; 104% with MDA-MB-435 melanoma; 99.8% with SW-620 colon; 89.4% in the experiment on MCF7 breast; 98.8% with HCT-116 colon. Further, the growth with HCC-2998 colon was 112%; in the experiment on KM12 colon, 98.7%.

For `COc1ccc(-c2cc(C(=O)N=Nc3c(O)[nH]c4ccc(Br)cc34)no2)cc1`, the growth is 93.6% with T-47D breast; 107% in the experiment on BT-549 breast; 101% in the experiment with MDA-MB-435 melanoma; 93.7% with SW-620 colon; 94.1% in the experiment on MCF7 breast; 91.6% with HCT-116 colon. In addition, the growth is 104% in the experiment on HCC-2998 colon and 100% in the experiment on KM12 colon.

With `C=CCSSC1N=CNc2nc[nH]c21` (stereo not given), the growth in the experiment with T-47D breast is 22.8%; with BT-549 breast, 47%; with MDA-MB-435 melanoma it was 25.5%; in the experiment with SW-620 colon, 35.8%; in the experiment on MCF7 breast, 4.28% (active); with HCT-116 colon, 14.5%. In addition, the values for the growth in the experiment on HCC-2998 colon and in the experiment with KM12 colon were 44.2% and 52.5%, respectively.

For `Cn1cc(C(=O)c2nc(-c3c[nH]c4ccc(F)cc34)no2)c2cc(F)ccc21`, the growth is 92.1% in the experiment on T-47D breast; 92.5% in the experiment on BT-549 breast; 64% in the experiment on MDA-MB-435 melanoma; 87.9% with SW-620 colon; 58.1% in the experiment with MCF7 breast; 99.8% in the experiment with HCT-116 colon. Besides, the growth in the experiment with HCC-2998 colon is 97.4%; in the experiment on KM12 colon it was 79.2%.

Regarding `Clc1ccc2c(NCCNc3nc(N4CCCCC4)nc4ccccc34)ccnc2c1`, the growth with T-47D breast is -29.7% (active); in the experiment with BT-549 breast, 53.7%; with MDA-MB-435 melanoma, -66.4% (active); in the experiment with SW-620 colon it was -36.6% (active); in the experiment on MCF7 breast it was 14.5%; in the experiment on HCT-116 colon it was -25.4% (active). Also, the figures for the growth in the experiment with HCC-2998 colon and with KM12 colon were 10.6% and 7.18% (active), respectively.

With `CSc1ccc(-c2n[nH]nc2-c2cc3ccccc3s2)cc1`, the growth with T-47D breast is 44.9%; in the experiment with BT-549 breast, 46.8%; with MDA-MB-435 melanoma, -19% (active); in the experiment on SW-620 colon, 23.7%; with MCF7 breast, 27.7%; in the experiment with HCT-116 colon, 30.5%. Further, the growth with HCC-2998 colon was 82.3%; with KM12 colon, 32.2%.

In the case of `CC(C)(C)c1cc(/C=N\NC(=O)/C=C/C=C/c2ccc3c(c2)OCO3)c(O)c(C(C)(C)C)c1`, the growth was 35% in the experiment with T-47D breast; 92.9% in the experiment with BT-549 breast; 86.4% in the experiment on MDA-MB-435 melanoma; 74.6% with SW-620 colon; 61.3% in the experiment with MCF7 breast; 87.7% in the experiment on HCT-116 colon. Moreover, the growth with HCC-2998 colon is 89.2%; in the experiment with KM12 colon, 75.1%.

For the compound `O=C(COc1cccc(/C=C2\CSc3ccccc3C2=O)c1)Nc1nccs1`, the growth is 68.9% in the experiment on T-47D breast; -92.9% (active) in the experiment with BT-549 breast; 20.8% in the experiment on MDA-MB-435 melanoma; -74.1% (active) in the experiment on SW-620 colon; -0.12% (active) in the experiment with MCF7 breast; -21% (active) with HCT-116 colon. Also, the growth in the experiment on HCC-2998 colon was 100%; with KM12 colon it was -39.7% (active).

Consider `NS(=O)(=O)c1ccc(CN=C2NC(=O)S/C2=C\c2ccc(Br)cc2)cc1`, for which the growth with T-47D breast is 99.2%; with BT-549 breast, 103%; in the experiment on MDA-MB-435 melanoma, 101%; in the experiment on SW-620 colon it was 97.9%; in the experiment on MCF7 breast, 93.5%; with HCT-116 colon, 94.7%. The figures for the growth in the experiment on HCC-2998 colon and in the experiment on KM12 colon were 107% and 109%, respectively.

Turning to `COc1ccc(/C=C(\C#N)C(=O)Nc2cccc(Nc3nc(SC)nc(-c4cccc([N+](=O)[O-])c4)c3C#N)c2)cc1OC`, the growth in the experiment with T-47D breast was 87%; in the experiment with BT-549 breast, 95.9%; in the experiment on MDA-MB-435 melanoma, 103%; in the experiment with SW-620 colon, 102%; in the experiment with MCF7 breast, 70.8%; with HCT-116 colon, 92.6%. The growth was 114% in the experiment with HCC-2998 colon and 99.1% with KM12 colon.

For `COc1ccc(S(=O)(=O)N2CCCCC2)cc1NC(=O)c1[nH]c(C)c2c1CCCCC2=O`, the growth in the experiment with T-47D breast is 15.2%; in the experiment on BT-549 breast it was 50.1%; in the experiment on MDA-MB-435 melanoma it was 21.7%; with SW-620 colon it was 54%; in the experiment with MCF7 breast, 12.3%; in the experiment with HCT-116 colon it was 17.6%. Besides, the growth with HCC-2998 colon is 15.8%; in the experiment on KM12 colon it was 24.9%.

Take `COc1cc2nc(N3CCCC3)nc(NCC3CCCCC3)c2cc1OC`: the growth in the experiment with T-47D breast was -49.9% (active); in the experiment with BT-549 breast, 42.6%; with MDA-MB-435 melanoma, -72.3% (active); in the experiment with SW-620 colon, -41.6% (active); in the experiment on MCF7 breast, -78.8% (active); in the experiment on HCT-116 colon, -65.2% (active). For the same compound, the growth with HCC-2998 colon was -60.1% (active); with KM12 colon, 75.4%.

Turning to `Nc1n[nH]c2ccc([C@@H]3Nc4cc5c(cc4[C@H]4C6CCC(C6)[C@@H]34)C(=O)NC5)cc12` (stereo not given in full), the growth in the experiment on T-47D breast is 76.9%; with BT-549 breast it was -0.949% (active); in the experiment on MDA-MB-435 melanoma, -21.5% (active); in the experiment with SW-620 colon, 18.5%; in the experiment on MCF7 breast, 17.2%; in the experiment on HCT-116 colon it was 6.53% (active). Also, the growth in the experiment with HCC-2998 colon was 17.1%; in the experiment on KM12 colon, 8.14% (active).

With `N#Cc1nnn(-c2ccc(S(N)(=O)=O)cc2)c1NC(=O)CCl`, the growth with T-47D breast is 95.2%; in the experiment with BT-549 breast, 97.1%; with MDA-MB-435 melanoma, 99.6%; with SW-620 colon it was 102%; in the experiment on MCF7 breast, 90.9%; in the experiment on HCT-116 colon, 94.6%. Besides, the values for the growth in the experiment with HCC-2998 colon and with KM12 colon were 106% and 94.9%, respectively.

As to `COC(=O)c1cccc(NC(=O)c2ccc(-c3cccc(N)c3)o2)c1`, the growth in the experiment on T-47D breast was 88.1%; with BT-549 breast, 93.5%; in the experiment on MDA-MB-435 melanoma, 98.8%; with SW-620 colon, 104%; in the experiment on MCF7 breast it was 92.4%; with HCT-116 colon it was 108%. For the same compound, the growth with HCC-2998 colon is 101%; with KM12 colon it was 98%.
